Source: ChEMBL document CHEMBL1961873, “Compounds: GSK PKIS; Assays: Nanosyn kinase panel” (2012)

Experiments:
[1] = biological target: Serine/threonine-protein kinase MRCK alpha (Homo sapiens) (UniProt Q5VT25); settings: at 0.1 µM
[2] = biological target: Serine/threonine-protein kinase MRCK alpha (Homo sapiens) (UniProt Q5VT25); settings: at 1 µM
[3] = biological target: Serine/threonine-protein kinase MRCK beta (Homo sapiens) (UniProt Q9Y5S2); settings: at 0.1 µM
[4] = biological target: Serine/threonine-protein kinase MRCK beta (Homo sapiens) (UniProt Q9Y5S2); settings: at 1 µM
[5] = biological target: Ribosomal protein S6 kinase alpha-5 (Homo sapiens) (UniProt O75582); settings: at 0.1 µM
Chain of Ribosomal protein S6 kinase alpha-5 (Homo sapiens) (O75582 whole entry, looked up): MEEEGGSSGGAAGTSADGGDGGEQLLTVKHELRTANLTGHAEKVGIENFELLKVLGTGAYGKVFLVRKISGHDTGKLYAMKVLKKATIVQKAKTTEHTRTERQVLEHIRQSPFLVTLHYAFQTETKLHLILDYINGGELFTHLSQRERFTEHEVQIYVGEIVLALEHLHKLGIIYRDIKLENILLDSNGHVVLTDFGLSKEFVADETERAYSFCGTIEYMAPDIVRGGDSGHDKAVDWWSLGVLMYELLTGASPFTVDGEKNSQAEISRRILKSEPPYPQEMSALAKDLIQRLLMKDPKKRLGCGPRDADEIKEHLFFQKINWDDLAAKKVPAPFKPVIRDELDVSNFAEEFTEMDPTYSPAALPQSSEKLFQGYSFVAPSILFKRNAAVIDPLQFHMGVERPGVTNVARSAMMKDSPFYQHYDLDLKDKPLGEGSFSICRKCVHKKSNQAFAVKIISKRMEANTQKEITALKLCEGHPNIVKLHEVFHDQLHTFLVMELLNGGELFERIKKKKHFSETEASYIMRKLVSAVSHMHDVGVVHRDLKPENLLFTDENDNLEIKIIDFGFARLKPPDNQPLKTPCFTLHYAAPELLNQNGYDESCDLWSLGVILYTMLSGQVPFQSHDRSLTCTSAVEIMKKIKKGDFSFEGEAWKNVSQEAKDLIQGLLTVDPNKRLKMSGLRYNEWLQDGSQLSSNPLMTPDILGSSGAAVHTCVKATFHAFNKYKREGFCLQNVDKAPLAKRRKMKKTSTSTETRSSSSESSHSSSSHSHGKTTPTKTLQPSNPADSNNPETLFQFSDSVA

[6] = biological target: Ribosomal protein S6 kinase alpha-5 (Homo sapiens) (UniProt O75582); settings: at 1 µM
[7] = biological target: Ribosomal protein S6 kinase alpha-4 (Homo sapiens) (UniProt O75676); settings: at 0.1 µM
Chain of Ribosomal protein S6 kinase alpha-4 (Homo sapiens) (O75676 whole entry, looked up): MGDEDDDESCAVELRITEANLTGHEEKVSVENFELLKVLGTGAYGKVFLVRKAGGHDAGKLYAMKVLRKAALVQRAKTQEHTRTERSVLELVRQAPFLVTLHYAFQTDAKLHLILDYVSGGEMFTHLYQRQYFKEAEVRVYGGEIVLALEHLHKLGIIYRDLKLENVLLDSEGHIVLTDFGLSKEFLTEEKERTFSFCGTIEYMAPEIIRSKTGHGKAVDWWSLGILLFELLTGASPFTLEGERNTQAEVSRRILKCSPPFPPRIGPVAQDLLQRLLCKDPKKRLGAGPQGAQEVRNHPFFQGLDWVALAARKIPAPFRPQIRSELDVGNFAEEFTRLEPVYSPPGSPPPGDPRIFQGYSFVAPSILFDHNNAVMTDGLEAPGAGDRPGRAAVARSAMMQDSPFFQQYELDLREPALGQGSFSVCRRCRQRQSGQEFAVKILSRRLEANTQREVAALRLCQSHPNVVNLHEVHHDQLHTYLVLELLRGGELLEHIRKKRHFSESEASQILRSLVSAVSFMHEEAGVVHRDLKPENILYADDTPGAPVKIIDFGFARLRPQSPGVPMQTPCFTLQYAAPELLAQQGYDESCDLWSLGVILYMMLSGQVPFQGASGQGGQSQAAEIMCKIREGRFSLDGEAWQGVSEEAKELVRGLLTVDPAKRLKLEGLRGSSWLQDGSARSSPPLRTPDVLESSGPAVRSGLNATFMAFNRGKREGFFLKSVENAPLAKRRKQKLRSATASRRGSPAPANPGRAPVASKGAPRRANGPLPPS

[8] = biological target: Ribosomal protein S6 kinase alpha-4 (Homo sapiens) (UniProt O75676); settings: at 1 µM
[9] = biological target: Ribosomal protein S6 kinase beta-1 (Homo sapiens) (UniProt P23443); settings: at 0.1 µM
Chain of Ribosomal protein S6 kinase beta-1 (Homo sapiens) (P23443 whole entry, looked up): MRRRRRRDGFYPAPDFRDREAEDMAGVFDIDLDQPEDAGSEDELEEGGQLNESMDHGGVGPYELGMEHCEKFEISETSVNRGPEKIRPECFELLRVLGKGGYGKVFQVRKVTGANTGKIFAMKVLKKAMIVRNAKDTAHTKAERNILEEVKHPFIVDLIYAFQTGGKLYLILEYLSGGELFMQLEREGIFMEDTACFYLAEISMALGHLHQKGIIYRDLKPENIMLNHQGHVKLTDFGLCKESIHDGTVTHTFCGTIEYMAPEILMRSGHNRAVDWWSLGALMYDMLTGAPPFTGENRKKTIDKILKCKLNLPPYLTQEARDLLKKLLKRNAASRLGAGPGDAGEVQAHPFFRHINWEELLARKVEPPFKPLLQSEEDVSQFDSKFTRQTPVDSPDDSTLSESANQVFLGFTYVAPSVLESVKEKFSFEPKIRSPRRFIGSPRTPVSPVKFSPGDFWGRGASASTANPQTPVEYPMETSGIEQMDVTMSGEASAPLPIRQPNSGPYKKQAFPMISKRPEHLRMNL

[10] = biological target: Ribosomal protein S6 kinase beta-1 (Homo sapiens) (UniProt P23443); settings: at 1 µM

Chain of Serine/threonine-protein kinase MRCK alpha (Homo sapiens) (Q5VT25 whole entry): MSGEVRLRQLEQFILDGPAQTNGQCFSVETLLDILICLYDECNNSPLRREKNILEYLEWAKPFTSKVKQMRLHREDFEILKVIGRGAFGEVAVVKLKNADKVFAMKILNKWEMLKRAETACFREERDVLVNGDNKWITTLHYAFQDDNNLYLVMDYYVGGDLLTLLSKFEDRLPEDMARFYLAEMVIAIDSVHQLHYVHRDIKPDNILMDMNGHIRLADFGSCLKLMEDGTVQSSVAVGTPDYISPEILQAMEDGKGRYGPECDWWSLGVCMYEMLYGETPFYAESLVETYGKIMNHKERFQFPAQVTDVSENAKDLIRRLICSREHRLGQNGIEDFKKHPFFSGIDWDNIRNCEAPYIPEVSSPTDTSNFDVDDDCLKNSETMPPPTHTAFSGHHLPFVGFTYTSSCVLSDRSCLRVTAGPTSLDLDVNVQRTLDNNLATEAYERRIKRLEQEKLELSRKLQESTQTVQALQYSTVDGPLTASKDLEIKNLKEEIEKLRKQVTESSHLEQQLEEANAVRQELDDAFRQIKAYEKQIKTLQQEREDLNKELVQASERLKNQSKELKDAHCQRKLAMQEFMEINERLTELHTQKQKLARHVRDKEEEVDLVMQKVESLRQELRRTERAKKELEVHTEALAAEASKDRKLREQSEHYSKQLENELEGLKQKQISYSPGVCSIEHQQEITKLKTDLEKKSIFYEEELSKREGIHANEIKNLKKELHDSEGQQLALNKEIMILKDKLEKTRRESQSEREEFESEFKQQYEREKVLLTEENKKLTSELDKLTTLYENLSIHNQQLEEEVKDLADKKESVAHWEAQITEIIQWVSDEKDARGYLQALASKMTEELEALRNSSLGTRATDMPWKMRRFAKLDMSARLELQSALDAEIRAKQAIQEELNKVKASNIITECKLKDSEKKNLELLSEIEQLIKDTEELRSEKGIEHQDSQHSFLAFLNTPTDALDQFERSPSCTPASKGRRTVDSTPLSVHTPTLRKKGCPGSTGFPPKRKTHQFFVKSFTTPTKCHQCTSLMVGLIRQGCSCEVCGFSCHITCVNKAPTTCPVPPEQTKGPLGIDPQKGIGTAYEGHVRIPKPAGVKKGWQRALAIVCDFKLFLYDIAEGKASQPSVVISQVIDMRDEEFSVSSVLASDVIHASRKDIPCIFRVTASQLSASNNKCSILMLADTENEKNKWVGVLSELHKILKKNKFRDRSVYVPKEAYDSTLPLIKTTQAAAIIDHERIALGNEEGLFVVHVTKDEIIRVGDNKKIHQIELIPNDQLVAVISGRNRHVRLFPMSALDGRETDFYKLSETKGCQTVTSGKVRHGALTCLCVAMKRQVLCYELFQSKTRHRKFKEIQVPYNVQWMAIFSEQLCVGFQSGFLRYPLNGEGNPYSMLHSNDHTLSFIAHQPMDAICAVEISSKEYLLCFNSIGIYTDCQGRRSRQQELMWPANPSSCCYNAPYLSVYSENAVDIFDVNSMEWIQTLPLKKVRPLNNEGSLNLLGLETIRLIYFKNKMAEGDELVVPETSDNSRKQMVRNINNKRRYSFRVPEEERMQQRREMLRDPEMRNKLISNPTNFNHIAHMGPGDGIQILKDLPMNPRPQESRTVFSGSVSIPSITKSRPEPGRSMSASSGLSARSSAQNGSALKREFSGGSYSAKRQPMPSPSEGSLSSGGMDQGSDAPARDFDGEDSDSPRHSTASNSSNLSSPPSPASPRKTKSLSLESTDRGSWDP

Row | Structure (SMILES) | inhibition [1] [%] | inhibition [2] [%] | inhibition [3] [%] | inhibition [4] [%] | inhibition [5] [%] | inhibition [6] [%] | inhibition [7] [%] | inhibition [8] [%] | inhibition [9] [%] | inhibition [10] [%]
1 | COc1cccc(COc2cc(-n3cnc4ccccc43)sc2C(N)=O)c1 | -5.2 | -1.17 | -0.37 | 0.51 | 0.54 | -1.08 | 1.36 | -0.28 | 0.45 | -0.53
2 | CCn1c(-c2nonc2N)nc2c(C#CCN)ncc(OCCCN)c21 | 6.68 | 13.4 | 6.58 | 23.4 | 12.1 | 51.5 | 12.9 | 52 | 7.3 | 44.7
3 | Fc1ccc(-c2ncn(C3CCNCC3)c2-c2ccnc(Oc3ccccc3)n2)cc1 | -3.2 | -1.87 | -0.1 | -0.81 | -1.31 | -2.46 | 1.09 | 0.21 | 1.34 | 7.24
4 | NS(=O)(=O)c1ccc(N/C=C2\C(=O)Nc3ccc4ncsc4c32)cc1 | -1.47 | 10.5 | 0.46 | 5.66 | 5.1 | 12.2 | 15.3 | 50.9 | 1.92 | 13.5
5 | CCn1c(-c2nonc2N)nc2c(C#CC(C)(C)O)nc(O[C@@H](CN)c3ccccc3)cc21 | 29 | 72.8 | 20.8 | 66.2 | 8.67 | 51.3 | 15 | 61.3 | 13.1 | 58.4
6 | COc1cc2c(cc1Nc1nc(Nc3ccsc3C(N)=O)c3cc[nH]c3n1)N(C(=O)CN(C)C)CCC2 | -2.47 | -0.12 | -0.68 | -0.44 | 2.59 | -0.04 | 2.53 | -0.18 | 1.15 | 0.53
7 | NS(=O)(=O)c1ccc(-c2ccc3c(NC(=O)C4CC4)n[nH]c3c2)cc1 | -0.42 | -1.48 | 0.24 | 1.84 | 3.18 | 7.98 | -0.31 | 4.18 | 0.95 | 2.84
8 | CCn1c(-c2nonc2N)nc2c(C#CC(C)(C)O)ncc(OCC3CCNCC3)c21 | 3.52 | 33.2 | 2.36 | 21.1 | 2.98 | 16.2 | 4.39 | 19.2 | 3.1 | 15.4
9 | Cc1cc(-c2ccco2)cc(C)c1/C=C/c1cncc(-c2nn[nH]n2)c1 | -2.3 | -3.4 | 0.22 | -0.72 | -0.62 | -1.54 | 0.13 | 1.02 | 0.97 | -0.33
10 | COc1cc(C=NNc2ncnc3c2cnn3Cc2ccccc2)ccc1O | 1.44 | -1.07 | 1.9 | 4.11 | 2.29 | 3 | 1.75 | 4.49 | -1.02 | -0.11
11 | CCn1c(-c2nonc2N)nc2c(C#CC(C)(C)O)ncc(OC[C@@H]3CCCN3)c21 | -1.54 | 23.5 | 2.11 | 19.5 | 0.57 | 7.89 | 3.2 | 17.5 | 3.87 | 25.4
12 | Nc1nonc1-c1nc2cnccc2n1C1CCCCC1 | 18.6 | 65.9 | 29.6 | 72 | 76.5 | 85.2 | 59.6 | 83 | 72.6 | 91.2
13 | NC(=O)c1sc(-n2cnc3cc(C(F)(F)F)ccc32)cc1OCc1ccccc1Br | -1.08 | -4.81 | 0.07 | 0.13 | 0.28 | -0.19 | 2.32 | 1.32 | 1.25 | -0.49
14 | COc1cccc(-n2ncc3c(N/N=C/c4ccncc4)ncnc32)c1 | -0.11 | 3.78 | 0.53 | 0.77 | 3.86 | 4.1 | 2.47 | 4.26 | 2.67 | 7.24
